Assay outcomes: PubChem, National Center for Advancing Translational Sciences (NCATS)
D2 ag-1 = Beta-Arrestin HTS for Positive Allosteric Modulators of the Human D2 Dopamine Receptor: Agonists. D(2) dopamine receptor (Homo sapiens), P14416. DiscoveRx PathHunter D2 beta-arrestin, luminescence, 90 min; 100% = 57 uM dopamine signal. activation, % (concentration not given with the values). AID 624465, 2012. 360,000 compounds, 0.084% hits; in the data active = activation above about 40%; inconclusive = between about 15% and that limit
Target sequence (P14416 whole entry, looked up): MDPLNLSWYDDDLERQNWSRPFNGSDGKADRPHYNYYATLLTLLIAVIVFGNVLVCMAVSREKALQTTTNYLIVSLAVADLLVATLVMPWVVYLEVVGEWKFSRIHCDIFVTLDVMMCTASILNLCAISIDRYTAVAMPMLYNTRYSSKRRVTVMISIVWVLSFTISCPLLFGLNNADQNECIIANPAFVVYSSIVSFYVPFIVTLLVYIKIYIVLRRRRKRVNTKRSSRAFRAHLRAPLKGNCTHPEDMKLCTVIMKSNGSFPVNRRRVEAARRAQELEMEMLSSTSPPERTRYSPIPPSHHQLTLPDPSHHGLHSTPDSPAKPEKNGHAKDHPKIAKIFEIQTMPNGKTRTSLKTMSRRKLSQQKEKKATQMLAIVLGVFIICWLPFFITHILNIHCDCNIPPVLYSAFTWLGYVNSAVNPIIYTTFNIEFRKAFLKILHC
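Agonist mode: compounds alone added to overnight-plated D2 PathHunter cells for 90 min at 37 C, with 57 uM final dopamine (EC100) defining full response. Beta-arrestin recruitment detected by chemiluminescent reagent, read after 1 h at ambient temperature.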
D2 antag = HTS Assay for Allosteric Antagonists of the Human D2 Dopamine Receptor: Primary Screen for Antagonists; inhibition, % at 10 µM; D(2) dopamine receptor (Homo sapiens), P14416; HEK293 TREx D2 cells, calcium flux, dopamine EC80; 340,000 compounds, 2% hits; in the data active = inhibition above about 30%; inactive = below that, where a call was filed; note: 0% is about no effect
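Tetracycline-induced HEK293 T-REx cells expressing D2 force-coupled to calcium signalling were dye-loaded, exposed to compound for 180 s, then challenged with an EC80 of dopamine; calcium flux was followed kinetically for a further 180 s.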
D2 PAM-1 = HTS Assay for Positive Allosteric Modulators of the Human D2 Dopamine Receptor: Primary Screen for Potentiators; 340,000 compounds, 0.34% hits; potentiation, % at 10 µM; HEK293 T-REx D2, calcium flux, EC20 dopamine potentiation; D(2) dopamine receptor (Homo sapiens), P14416;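 active = potentiation over 3 SD above the plate norm, cut at about 30% in these data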; note: 0% is about no effect
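Potentiation of an EC20 dopamine calcium response measured kinetically over 180 s, after a preceding 180 s compound-only read flagging agonists. Cells: inducible Hek293 Trex D2 line, 4000/well, cultured overnight at 30 C before dye loading.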
D2 ag-2 = HTS Assay for Allosteric Agonists of the Human D2 Dopamine Receptor: Primary Screen for Agonists. 340,000 compounds, 0.53% hits. HEK293 T-REx D2 cells, calcium flux agonist mode. D(2) dopamine receptor (Homo sapiens), P14416. activation, % at 2 µM;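 active = activation over 3 SD above normal in the single-dose calcium agonist read, cut at about 30% in these data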; note: 0% is about no effect
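Tetracycline-induced HEK293 T-REx cells with force-coupled D2 receptor, plated overnight at 30 C, loaded with no-wash calcium dye. After a 10 s baseline, compound was pin-added and calcium flux read kinetically for 180 s; calcium rises flagged agonists.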
D2 PAM-2 = Beta-Arrestin HTS for Positive Allosteric Modulators of the Human D2 Dopamine Receptor: Potentiators; D(2) dopamine receptor (Homo sapiens), P14416; AID 624464, 2012; potentiation, % (no concentration beside the values); 360,000 compounds, 0.23% hits; DiscoveRx D2 beta-arrestin cells, luminescence, 90 min; 100% = 57 uM dopamine signal; in the data active = potentiation above about 50%; inconclusive = mostly about 30% to 49%
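D2 cells co-treated with compound plus 50 nM dopamine (EC20) for 90 min at 37 deg C to detect potentiation. Beta-arrestin recruitment was read as enzyme-fragment luminescence after 1 h at ambient temperature. Full response was set by 57 uM dopamine.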
D3 ag = qHTS of D3 Dopamine Receptor Agonist: D3 Dopamine Receptor B-arrestin Agonist Confirmatory Assay; 2,300 compounds, 4% hits; shares compounds with D2 ag-2; Potency, µM (highest dose often 76.9 µM), for inactives: at the highest dose activation, most hits filed as activators; DiscoveRx D3 beta-arrestin cells, luminescence, 90 min;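 note: potency is the fitted concentration of half-maximal effect; 100% = dopamine control response; nearly all actives have a fitted effect of over 70% in size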
D2 ag-3 = qHTS of D3 Dopamine Receptor Agonist: D2 Dopamine Receptor B-arrestin Agonist Counterscreen; shares compounds with D2 ag-2; DiscoveRx PathHunter D2 beta-arrestin, luminescence, 90 min; response scale: percent relative to full dopamine signal; Potency, µM (top dose mostly 76.9 µM), for the others: at the highest dose activation, usual class: activators; 2,300 compounds, 5.9% hits; AID 720507, 2013; note: potency is the fitted concentration of half-maximal effect; % of control where 0% means no effect; nearly all actives have a fitted effect of over 70% in size
* marks the source's active call; other numbers are inactive results; ? = inconclusive; / = not tested or not shown. Sampled rows, rich in hits. Any-hit rate of the full collection: about 2.4%. Unless noted, calls come from the whole dose curve; as a rule, active = well fitted activation curve with a large enough effect; inconclusive = small, poorly fitted or top-dose-only effect; inactive = flat fitted curve, though single readings scatter.

SMILES	D2 ag-1	D2 antag	D2 PAM-1	D2 ag-2	D2 PAM-2	D3 ag	D2 ag-3
COc1ccc(N2CCN(C(=O)CCc3c[nH]c4ccccc34)CC2)cc1	5	19	1	2	-1	/	/
CC1CN(C(=O)c2ccc(NS(=O)(=O)c3cccc(Cl)c3)cc2)CC(C)O1 (configuration not stated)	0	-1	-4	0	1	1%	-3%
c1ccc2c(c1)ncn2CCn1cnc2ccccc21	-4	-16	-3	-1	-12	/	/
Cc1cc(C)c2c(=O)n(CC(=O)NCCCN3CCN(c4ccccc4F)CC3)sc2n1	0	53*	-36	83*	-16	-13%	0%
O=C(CN1CCN(c2ccccn2)CC1)Nc1ccccc1Br	?	38*	-21	47*	10	-3%	19%
CCOC(=O)c1c(NC(=S)Nc2ccccc2)sc2c1CCN(CC)C2	0	-3	-14	8	-23	-17%	-2%
Clc1ccccc1CN1CCN(c2ncccn2)CC1	70*	76*	-39	80*	59*	-3%	20µM*
Cc1cccnc1NC1CCCCC1	1	-2	3	1	-13	/	/
O=C1CC(N2CCN(Cc3ccc4c(c3)OCO4)CC2)C(=O)N1Cc1ccc(N2CCCC2=O)cc1 (configuration not stated)	-3	21	-16	54*	-17	-9%	12%
O=C(CC1SC(=Nc2ccc(O)cc2)NC1=O)Nc1ccccc1 (configuration not stated)	-1	-12	11	0	2	/	/
CN(C)S(=O)(=O)c1cccc(NC(=O)CSc2ncnc3ccccc23)c1	13	/	/	/	5	?	?
C#CCNC(=O)C1=C[C@@H](c2ccc(C#C)cc2)[C@H](CCCO)[C@@H](OCC)O1	1	32*	1	0	10	5%	-3%
O=C(O)CN1C(c2ccccc2O)Nc2ccc(Br)cc2C1c1ccccc1 (configuration not stated)	0	-5	2	0	-10	/	/
CC(C)N1CCN(CC2COc3ccccc3O2)CC1 (configuration not stated)	-5	4	-10	35*	-10	-7%	-1%
CCCCn1c(N)c(N(CC)C(=O)c2cccc(OCc3ccccc3)c2)c(=O)[nH]c1=O	8	8	-12	0	5	20%	-3%
O=C(Cn1c(=O)c2cccn2c2ccccc21)NCc1ccccc1F	/	/	2	0	/	/	/
O=[N+]([O-])c1ccc(Cl)c(CN2CCN(c3ncccn3)CC2)c1	13	33*	-7	9	0	10%	13%
O=C(Nc1ccnn1C1CCN(CCCc2ccccc2)CC1)c1ccccc1Cl	?	88*	-35	80*	13	10%	?
CCOC(=O)C1CCN(C(=O)CN(c2ccc(Cl)c(C(F)(F)F)c2)S(C)(=O)=O)CC1	-3	-4	15	0	-16	/	/
Cc1nc2ncnn2c(C)c1CCC(=O)NCCCN1CCN(c2cccc(Cl)c2)CC1	?	72*	-18	76*	-1	9%	?
Cc1ccc(S(=O)(=O)SCCCSS(=O)(=O)c2ccc(C)cc2)cc1	0	/	/	/	-3	/	/
C[C@H]1CN([C@@H](C)CO)C(=O)CCCn2nncc2CO[C@@H]1CN(C)S(=O)(=O)c1cccc(F)c1	-4	/	/	/	-2	/	/
O=C(c1ccc(Cl)cc1)N1CCN(CCOc2ccccc2)CC1	?	76*	-22	74*	-2	0.1µM*	25µM*
